Screens as filed in PubChem BioAssay.
Many of the other results were omitted from the sample, so hits are more common in it than they were.
ROC1-CUL1 inh: human ROC1-CUL1 E3 ligase inhibition | inhibition, % at 10 µM | AID 1347404 | actives 0.6% (n = 140,000) | in vitro K48 di-Ub FRET, acceptor:donor ratio, 45 min | P62877+Q13616; in the data active means inhibition above about 25%
Target sequence (P62877 whole entry, looked up): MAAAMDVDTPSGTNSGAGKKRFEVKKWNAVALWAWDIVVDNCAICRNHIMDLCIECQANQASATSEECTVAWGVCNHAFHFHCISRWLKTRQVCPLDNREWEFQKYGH
Target sequence (Q13616 whole entry, looked up): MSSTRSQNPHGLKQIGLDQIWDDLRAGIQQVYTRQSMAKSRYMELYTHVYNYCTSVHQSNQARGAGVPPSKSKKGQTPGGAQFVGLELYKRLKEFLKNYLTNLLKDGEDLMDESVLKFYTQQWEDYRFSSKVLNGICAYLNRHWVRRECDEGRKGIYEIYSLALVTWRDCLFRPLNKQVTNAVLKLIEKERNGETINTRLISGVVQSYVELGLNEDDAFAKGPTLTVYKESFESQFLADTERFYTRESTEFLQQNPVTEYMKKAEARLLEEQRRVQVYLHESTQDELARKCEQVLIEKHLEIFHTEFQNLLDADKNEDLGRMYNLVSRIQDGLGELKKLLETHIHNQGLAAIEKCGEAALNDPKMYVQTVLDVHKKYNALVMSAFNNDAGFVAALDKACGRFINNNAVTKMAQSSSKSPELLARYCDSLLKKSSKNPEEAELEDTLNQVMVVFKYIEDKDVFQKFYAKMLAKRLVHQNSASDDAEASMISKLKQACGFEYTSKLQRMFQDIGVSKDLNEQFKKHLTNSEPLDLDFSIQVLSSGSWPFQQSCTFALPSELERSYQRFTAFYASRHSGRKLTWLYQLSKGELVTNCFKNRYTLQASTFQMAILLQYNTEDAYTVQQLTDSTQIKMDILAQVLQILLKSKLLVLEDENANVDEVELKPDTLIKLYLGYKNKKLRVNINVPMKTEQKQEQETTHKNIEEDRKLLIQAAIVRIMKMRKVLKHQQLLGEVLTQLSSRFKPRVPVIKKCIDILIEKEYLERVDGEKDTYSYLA
Numbers without * were called inactive.

SMILES | ROC1-CUL1 inh
Cc1ccc(NC(=O)CN2C(=O)S/C(=C\c3ccccn3)C2=O)cc1C | -0.2
COc1ccc(OC)c(NC(=S)N2CCN(c3cccc(Cl)c3)CC2)c1 | -10.1
CCOc1cc(/C=C2\C(=O)NN(c3ccc(Cl)cc3)C2=O)c(Br)c(Br)c1O | 73.2*
CCC(C(=O)Nc1cc(OC)ccc1OC)c1ccccc1 (centres undefined) | -2.0
Cc1ccc(S(=O)(=O)N2CCN(c3ccc(Cl)c(Cl)c3)CC2)c(C)c1 | -2.6
Cc1nnsc1C(=O)Nc1ccc(C(=O)c2ccc(F)cc2)cc1 | -7.0
COc1ccc(-c2cc(C(=O)Nc3cccc4ccccc34)c3ccccc3n2)cc1 | -0.4
COc1cc(C=C2C(=O)c3ccccc3C2=O)cc(Br)c1OCC(=O)O | 76.3*
COc1ccc(Br)cc1S(=O)(=O)Oc1ccc(C)cc1C | 2.7
COc1ccc(/C=C2\C(=O)NN(c3ccc(F)cc3)C2=O)cc1 | -3.6
c1nc(NCCc2n[nH]c3c2CCCC3)cc(C2CCCNC2)n1 (centres undefined) | 1.3
Cc1ccc(NC(=O)CN2C(=O)S/C(=C\c3cccn3-c3cccc(C(=O)O)c3)C2=O)cc1C | 48.1*
COc1cccc(/C=C2\C(=O)NC(=S)N(c3ccccc3C)C2=O)c1OC(C)C | 30.6*
Cc1[nH]n(-c2ccccc2)c(=O)c1C(c1ccco1)c1c(C)[nH]n(-c2ccccc2)c1=O | 4.9
CCc1ccc(N2NC(=O)/C(=C\c3cccs3)C2=O)cc1 | 5.3
Nc1ccc(Nc2ccc(Cl)c(Cl)c2)c(S(N)(=O)=O)c1 | -1.9
O=c1c(-c2ccccc2)c1-c1ccccc1 | 0.4
COc1c(Cl)cc2c(c1Cl)NC(=O)C(Cl)(Cl)C2=O | 45.5*
COc1cc(-c2nc(C)c(C(C)=O)n2O)ccc1OCC(=O)Nc1cccc(C(F)(F)F)c1 | -2.3
CC(C)(C)C1(C)OC(=O)C(=Cc2ccc3c(c2)OCO3)C(=O)O1 (centres undefined) | 3.5
COc1ccc(/C=C/C(=O)Nc2ccc(C)c(Cl)c2)cc1OC | 1.7
O=S(=O)(O)c1ccc2ncccc2c1 | 2.5
O=C1c2ccccc2C(=O)N1CC#Cc1ccccc1 | -7.2
COc1ccc(N2CC(C(=O)N/N=C/c3ccccc3OCc3ccccc3Cl)CC2=O)cc1 (centres undefined) | -4.3
CCOc1ccc(S(=O)(=O)N2CCC(Cc3ccccc3)CC2)cc1 | 58.7*
SMILES | ROC1-CUL1 inh
CCOc1c(/C=C2\C(=O)NN(c3ccc(Cl)c(Cl)c3)C2=O)cccc1OC | 12.9
COc1cc(C2C3=C(CC(C)(C)CC3=O)N(c3ncn[nH]3)C(=N)C2C#N)ccc1OCc1ccccc1 (centres undefined) | 32.1*
O=C(Nc1ccc(-c2cn3cccnc3n2)cc1)c1ccccc1Cl | 6.9
COc1cc(C2C3=C(CC(C)(C)CC3=O)N(Nc3ccccc3)C(=N)C2C#N)ccc1OCc1ccccc1 (centres undefined) | -5.2
O=C(O)c1ccccc1SCCSc1nc2ccccc2o1 | 33.8*
CCc1ccc(N2C(=O)/C(=C/c3cccn3-c3cccc(C(=O)O)c3)C(=O)NC2=S)cc1 | 21.5
COc1cc(NCCCCCN)c2ncccc2c1 | 26.1*
OC(c1ccccc1)c1n[nH]c(=S)n1-c1ccccc1 (centres undefined) | 0.6
CCOC(=O)c1c(N=CC2C(=O)NC(=S)N(c3ccc(F)cc3)C2=O)sc2c1CCCC2 (centres undefined) | 8.8
Cc1ccc(-c2csc(SC3C(=O)N(c4ccccc4)N=C3c3ccccc3)n2)cc1 (centres undefined) | 83.3*
CCOC(=O)C1=C(C)N=c2s/c(=C/c3cc(Br)c(O)cc3O)c(=O)n2C1c1ccc(OCC)cc1 (centres undefined) | 66.5*
N#Cc1ccccc1-c1ccc(/C=C2/SC(=O)NC2=O)o1 | -3.5
Cc1cnn(CC(=O)Nc2ccn(Cc3ccccc3)n2)c1 | 1.8
N#CC1C(=N)Oc2cc(O)c(C=Nc3cccc(F)c3)cc2C1c1ccco1 (centres undefined) | 47.8*
COc1cc(C2C(C(=O)c3cc4ccccc4o3)C(=O)C(=O)N2c2nc3c(C)cc(C)cc3s2)ccc1OCc1ccccc1 (centres undefined) | 4.3
CCn1nc(C)c(CCNc2ncc(C)c(-c3cnn(C)c3)n2)c1C | -1.4
Cc1cc(Cn2ccc(-c3cccc(-c4nccs4)c3)n2)no1 | 5.9
CC(=O)N1Cc2cc(C)ccc2N(C)Cc2cc(C)ccc21 | 1.8
Cc1ccc(Cl)cc1-n1nnnc1-c1ccccc1Cl | -3.2
C=C(C)CC1N(c2ccc(OC)cc2)C(=O)C2C(C(=O)O)C3C=CC21O3 (centres undefined) | -10.7
CCCN1CC=C2C(C#N)C(=N)C(C#N)(C#N)C(c3cccc(Br)c3)C2C1 (centres undefined) | -0.8
FC(F)(F)c1ccc2nc(-c3ccc(Br)cc3)cn2c1 | -1.6
Cc1cc(C)cc(NS(=O)(=O)c2cc3[nH]c(=O)c(=O)[nH]c3cc2C)c1 | -7.7
Cc1ccc(-n2c(=O)c3c4c(sc3n3cnnc23)CCCC4C)cc1 (centres undefined) | 7.8
COCCn1c(=O)c2c(nc3n(-c4ccc(Cl)cc4)c(C)cn23)n(C)c1=O | 3.6
SMILES | ROC1-CUL1 inh
O=[N+]([O-])c1sccc1-c1ccsc1 | 29.4*
O=C(c1cc(Cl)ccc1Cl)c1c[nH]cc1-c1ccccc1 | 3.5
O=C1OC2(CCCCC2)OC(=O)C1=Cc1ccc(Nc2ccc(F)cc2)o1 | 4.0
COc1ccccc1NC(=O)C1CC1 | 8.4
COc1ccc(C(=O)c2oc3ccccc3c2NC(=O)COc2ccc(Cl)cc2Cl)cc1 | -5.4
CCN(CC)c1ccc(/C=C2\N=C(c3ccccc3)OC2=O)cc1 | 31.7*
CN1CC=C2C(C#N)C(=N)C(C#N)(C#N)C(c3ccco3)C2C1 (centres undefined) | -4.2
Fc1ccccc1C1Nc2ccc3ccccc3c2C2C=CCC21 (centres undefined) | -7.2
CCN1CC=C2C(C#N)C(=N)C(C#N)(C#N)C(c3ccc(SC)cc3)C2C1 (centres undefined) | 67.9*
O=C(NC1CCCCC1)N1CCCn2c(SCc3ccccc3Cl)nnc21 | 5.7
Cn1c(=Nc2ccccc2)ssc1=Nc1ccccc1 | 9.8
CC(C)C(=O)N1CCN(c2ccc(NC(=O)c3ccc(Br)o3)cc2Cl)CC1 | 17.6
COc1cc(/C=C2\C(=O)NC(=S)N(c3ccccc3F)C2=O)c(Br)cc1O | 10.6
COCc1c(C(=O)O)nnn1-c1ccc(Cl)cc1 | 3.3
Cc1noc(C)c1C(=O)NCc1ccccc1Cl | -8.6
O=C1CCCc2c1[nH]c1ccc(OCc3ccccc3)cc21 | 3.3
CCN1CC=C2C(C#N)C(=N)C(C#N)(C#N)C(c3cc(OC)c(OC)c(OC)c3)C2C1 (centres undefined) | -1.3
CCn1c(=O)[nH]c2cc(C(=O)Nc3ccc(OC)cc3)ccc2c1=O | -2.8
CCN(CC)c1ccc(/C=C2\C(=O)ON=C2c2ccccc2)cc1 | 11.0
COc1cc(/C=C2\C(=O)NN(c3ccc(C)cc3)C2=O)cc(OC)c1OC | 0.6
O=C1CC(c2ccco2)Cc2nc(Nc3ccccc3)ncc21 (centres undefined) | 1.5
O=C(O)COc1ccc(Br)cc1Cl | -3.0
O=C(CCCCC(=O)NNC(=O)COc1ccc2ccccc2c1)NNC(=O)COc1ccc2ccccc2c1 | -5.3
COc1cc(C2C(C(=O)c3cc4ccccc4o3)C(=O)C(=O)N2c2nnc(C)s2)ccc1OCc1ccccc1 (centres undefined) | 64.6*
CCN=C1CC=CC=C(C(=O)/C=C/c2ccc(Cl)cc2Cl)C1=O | 4.0
C=CCN1C(=O)C(=O)C(C(C)=O)C1c1ccccc1F (centres undefined) | 1.1
CCSc1nnc(NC(=O)C(C(F)(F)F)C(F)(F)F)s1 | 31.7*
Cc1ccc(CNC(=O)c2nnn(-c3cccc(C)c3)c2C)cc1 | 4.4
CN(c1ccccc1)c1ccc(/C=C2\C(=O)NN(c3ccccc3)C2=O)cc1 | 30.6*
